CRE Fsk mod – alters forskolin-stimulated CRE reporter signaling in CHO cells. Potency, µM (series often up to 38.2 µM), hits mostly activators. 2.5% of 71,000 active. AID 662. CHO CRE-bla reporter (cAMP response element driving beta-lactamase), forskolin EC10, beta-lactamase ratio; active = well fitted activation curve with a large enough effect in the signal ratio, with a control signal flat, not every such curve was filed as active; inconclusive = small, poorly fitted or top-dose-only effect, or effect the other way, or a change in a side signal; the % refers to the signal ratio
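CRE-bla CHO reporter cells treated with compound titration plus EC10 NKH 477 (water-soluble forskolin), incubated 3 h at 37 °C; CCF4 loading 2 h at room temperature, 460/530 nm emission ratio read, AC50 values derived for positive or negative modulators.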
Casp7 inh – blocks human caspase-7 allosterically or competitively; recombinant caspase-7, Ac-DEVD-AFC fluorescence rate; P55210; Potency, µM (top dose mostly 57.5 µM), most hits filed as inhibitors; 0.02% of 75,000 active; AID 889; active = well fitted inhibition curve with a large enough effect in the main read-out, with a control signal flat, not every such curve was filed as active; inconclusive = small, poorly fitted or top-dose-only effect, or a change in a side signal
HEK293 cAMP cs – parental HEK293 cAMP activation (counter-screen); parental HEK293 CNG cAMP sensor, membrane potential fluorescence; Potency, µM (doses to about 57.1 µM), usual class: activators; 2.5% of 73,000 active; note: nearly all actives have a fitted effect of over 55% in size
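Parental HEK 293 cells stably expressing a modified CNG channel (no TSHR) report cAMP rise as membrane depolarization. Membrane potential dye with 100 uM RO 20-1724 was loaded for 60 min at room temperature, then compound added for 30 min; fluorescence read at 590 nm.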
USP2a inhib – inhibitors of human ubiquitin-specific protease USP2a; O75604; USP2a enzymatic assay, qHTS inhibition; Potency, µM (doses to about 38.3 µM), hits mostly inhibitors; 0.1% of 60,000 active; AID 927; note: nearly all actives have a fitted effect of over 60% in size
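Inhibition is measured in a cell-free coupled assay with 20 nM USP2 core, 20 nM Ub-PLA2 and 20 uM NBD C6-HPC, 2.5 h incubation. Activity normalized to NEM control.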
Caspase-1 inhib – blocks human caspase-1 allosterically or competitively; P29466; Caspase-1 enzyme, Ac-WEHD-AFC fluorogenic rate; Potency, µM (series often up to 57.5 µM), actives largely listed as inhibitors; 0.03% of 75,000 active; AID 900
TSHR ag – agonists of human thyroid stimulating hormone receptor; P16473; HEK293-CNG-TSHR cells (CNG channel as cAMP sensor), membrane potential dye, cAMP; Potency, µM (highest dose often 57.1 µM), actives largely listed as activators; 0.48% of 73,000 active; active = well fitted activation curve with a large enough effect in the main read-out, with a control signal flat, not every such curve was filed as active; inconclusive = small, poorly fitted or top-dose-only effect, or a change in a side signal; inactive = no such curve, though single readings can be large or run the other way; reference of the percent scale not stated here;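 note: the control signal comes from parental cells without the receptor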
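HEK 293 cells stably expressing TSHR and a cAMP-gated CNG channel; parental CNG-only cells as counterscreen. Cells preloaded 60 min with membrane potential dye plus 100 uM RO 20-1724, then compound 30 min; fluorescence read at 590 nm.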
Large screens that a line does not name were inactive; ! = repeats disagree. An excerpt weighted towards active compounds, which were near 5% of everything screened. Unless noted, calls come from the whole dose curve; as a rule, active = well fitted curve in the direction sought with a large enough effect; inconclusive = small, poorly fitted or top-dose-only effect, or another doubt; inactive = no such curve, though single readings can be large; an effect the other way counts as inactive or inconclusive.

COc1cccc(N2CCN(Cc3cccc(Cl)c3)CC2)c1	TSHR ag 25.1µM
C[C@@H](Cc1ccc2c(c1)OC(C(=O)O)(C(=O)O)O2)NC[C@H](O)c1cccc(Cl)c1	none (no result: TSHR ag)
ClC1=C(Cl)C2(Cl)C3C4C=CC(C4)C3C1(Cl)C2(Cl)Cl (configuration not stated)	CRE Fsk mod inconclusive
COc1ccc2c(c1)c(C(=O)CN1CCN(C)CC1)c(C)n2Cc1ccccc1	HEK293 cAMP cs inconclusive, TSHR ag inconclusive
CCC(=Nc1ccc2c(c1)CCC2)c1c(O)n(C2CCCCC2)c(=O)[nH]c1=O	none
COc1cc2c(cc1OC)[C@@]13CCN4C=C5CCO[C@H]6CC(=O)N2[C@@H]1[C@@H]6[C@H]5C[C@H]43	none (no result: USP2a inhib)
O=c1[nH]c2ccccc2n1CCCN1CCC(n2c(=O)[nH]c3cc(Cl)ccc32)CC1	HEK293 cAMP cs 15.8µM!, TSHR ag inconclusive
CCCCCCCCCCCCCC(=O)O[C@H]1[C@@H](C)[C@@]2(O)[C@@H](C=C(CO)C[C@]3(O)C(=O)C(C)=C[C@@H]23)C2C(C)(C)[C@]21OC(C)=O (some centres not stated)	HEK293 cAMP cs inconclusive, TSHR ag inconclusive
COc1cc2c(C(=O)N3CCN(C)CC3)c(C)n(C)c2cc1Br	HEK293 cAMP cs 20µM, TSHR ag inconclusive
O=C(O)[C@@H]1[C@H](C(=O)O)[C@]2(Cl)C(Cl)=C(Cl)[C@@]1(Cl)C2(Cl)Cl	none (no result: USP2a inhib)
CC[C@H](CO)NC(=O)[C@H]1C=C2c3cccc4[nH]cc(c34)C[C@H]2N(C)C1	CRE Fsk mod inconclusive (no result: Casp7 inh, USP2a inhib, Caspase-1 inhib)
CCC(=NC1CC1)c1c(O)n(C2CCCCC2)c(=O)[nH]c1=O	CRE Fsk mod 10µM (no result: TSHR ag)
COc1cc(-c2ccc(N)c(OC)c2)ccc1N	CRE Fsk mod inconclusive, TSHR ag inconclusive (no result: USP2a inhib)
CN1C(=O)N(C)C(=O)C2(Cc3c(nc4ccccn4c3=O)N3CCC(Cc4ccccc4)CC32)C1=O (configuration not stated)	none (no result: TSHR ag)
COC(=O)[C@@]1(Cc2ccccc2)[C@H]2c3cc(C(=O)N(C)C)n(C)c3C[C@H]2CN1C(=O)c1ccccc1	HEK293 cAMP cs 25.1µM, TSHR ag inconclusive (no result: USP2a inhib)
CCNc1nc(Cl)nc(NC(C)C)n1	CRE Fsk mod 7.94µM
C=CCN1CC[C@]23c4c5ccc(O)c4O[C@@H]2C(=O)CC[C@@]3(O)[C@H]1C5	none
ClC1=C(Cl)C2(Cl)C3C4CC(C5OC45)C3C1(Cl)C2(Cl)Cl (configuration not stated)	CRE Fsk mod inconclusive, TSHR ag 25.1µM
C[C@]1(C(=O)O)[C@@H]2CC[C@@H](O2)[C@@]1(C)C(=O)O	CRE Fsk mod inconclusive
CC(C)CCOC(=O)c1c(N)n(CC2CCCO2)c2nc3ccccc3nc12 (configuration not stated)	CRE Fsk mod inconclusive, Casp7 inh inconclusive, HEK293 cAMP cs inconclusive, TSHR ag inconclusive (no result: Caspase-1 inhib)
COC(=O)C(C)Oc1cc(C)cc2oc(=O)c3c(c12)CCCC3 (configuration not stated)	CRE Fsk mod inconclusive (no result: TSHR ag)
C=CCN1CC[C@@]23CCCC[C@@H]2[C@@H]1Cc1ccc(O)cc13	none
O=C(CSc1ccccc1)N1CCC2(CC1)OCCO2	CRE Fsk mod 12.6µM, Casp7 inh inconclusive (no result: Caspase-1 inhib)
O=C1C[C@@H]2OCC=C3CN4CC[C@]56c7ccccc7N1[C@H]5[C@@H]2[C@H]3C[C@@H]46	CRE Fsk mod inconclusive (no result: Casp7 inh, USP2a inhib, Caspase-1 inhib)
c1ccc(N2CCCC3(CCNCC3)C2)cc1	HEK293 cAMP cs inconclusive, TSHR ag inconclusive
CC(=O)N(C1=NCCCS1)c1ccc(F)cc1	HEK293 cAMP cs 1.58µM, TSHR ag inconclusive (no result: USP2a inhib)
N[C@@H](Cc1cc(O)c(O)cc1O)C(=O)O	Casp7 inh inconclusive, USP2a inhib 6.31µM, Caspase-1 inhib inconclusive
CC(=O)/C=C/c1ccccc1	none (no result: USP2a inhib)
CN(C(=O)c1ccco1)C1(c2ccccc2Cl)CCCCC1=O (configuration not stated)	HEK293 cAMP cs 20µM, TSHR ag inconclusive
CC(C)c1ccc2c(c1)CC[C@@H]1[C@@](C)(CN)CCC[C@@]21C	CRE Fsk mod inconclusive, TSHR ag inconclusive (no result: Casp7 inh, USP2a inhib, Caspase-1 inhib)
CCNC(C)(C)[C@@H](SS)c1ccc(Br)cc1	none (no result: USP2a inhib)
COC(=O)c1cn(CCOc2ccccc2)c2ccccc12	HEK293 cAMP cs 20µM, TSHR ag inconclusive
O=C(O)c1cc2ccccc2oc1=O	HEK293 cAMP cs 20µM, TSHR ag inconclusive (no result: USP2a inhib)
CO[C@@H]([CH2][Hg])CN1C(=O)c2ccccc2S1(=O)=O.Cn1c(=O)c2nc[nH]c2n(C)c1=O	none (no result: USP2a inhib)
COC[C@@H]1OC(=O)c2coc3c2[C@]1(C)C1=C(C3=O)[C@H]2CCC(=O)[C@]2(C)C[C@@H]1OC(C)=O	none (no result: Casp7 inh, USP2a inhib, Caspase-1 inhib)
Cc1cccn2c(=O)c3c(nc12)N1CCC(Cc2ccccc2)CC1C1(C3)C(=O)N(C)C(=O)N(C)C1=O (configuration not stated)	HEK293 cAMP cs 20µM, TSHR ag inconclusive
CN1CC[C@@]2(CCCN(C(=O)c3ccco3)C2)C1	none
CCCn1c(C)c(C(=O)c2cccc3ccccc23)c2ccccc21	CRE Fsk mod inconclusive, HEK293 cAMP cs 12.6µM, TSHR ag inconclusive (no result: USP2a inhib)
COc1cc(-c2ccc(=O)[nH]n2)ccc1OC(F)F	CRE Fsk mod 15.8µM!
O=S(=O)(O)/C(=C\c1ccccc1)c1ccccc1 (tested in a mixture with another compound)	CRE Fsk mod 3.98µM (no result: USP2a inhib)
COCCOC(=O)c1c(N)n(Cc2ccccc2)c2nc3ccccc3nc12	CRE Fsk mod 15.8µM, Casp7 inh inconclusive, HEK293 cAMP cs 15.8µM, TSHR ag inconclusive (no result: Caspase-1 inhib)
c1ccc(N2CCCC3(CCNCC3)C2)nc1	HEK293 cAMP cs 15.8µM, TSHR ag inconclusive
CC[C@H](CO)NC(=O)[C@@H]1C=C2c3cccc4[nH]cc(c34)C[C@@H]2N(C)C1	HEK293 cAMP cs inconclusive, TSHR ag inconclusive
CC(C)OC(=O)c1c(N)n(CC2CCCO2)c2nc3ccccc3nc12 (configuration not stated)	CRE Fsk mod 10µM, Casp7 inh inconclusive, HEK293 cAMP cs inconclusive, TSHR ag inconclusive (no result: Caspase-1 inhib)
CCN1C[C@]2(C)CC[C@@H](O)[C@]34[C@@H]5CC6[C@@H](OC)C[C@@](O)([C@H]5[C@@H]6O)[C@@H](C[C@@H]23)[C@H]14	none
CC(C)CCn1c(N)c(C(=O)OCC2CCCO2)c2nc3ccccc3nc21 (configuration not stated)	CRE Fsk mod inconclusive, Casp7 inh inconclusive, HEK293 cAMP cs 20µM, TSHR ag inconclusive (no result: Caspase-1 inhib)
COC(=O)C(C)Oc1cc(C)cc2oc(=O)c3c(c12)CCC3 (configuration not stated)	CRE Fsk mod 7.94µM, HEK293 cAMP cs inconclusive, TSHR ag inconclusive
CC(C)C(=O)c1cn(Cc2ccccc2C#N)c2ccccc12	HEK293 cAMP cs 25.1µM, TSHR ag inconclusive

Compound activity from PubChem.
